Each structure is given as a SMILES string. The campaign covered roughly 360,000 compounds. About 2,400 (0.67%) were called active. The entries come from a sample that favours actives as a whole. Values without a mark were called inactive.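 Rule for the calls: active = activation above a run cutoff, the mean activation of all tested compounds plus 3 SD (cut at about 14% in these data); inactive = the rest.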

For this experiment, the target named is 5-hydroxytryptamine receptor 2A (Mus musculus) (UniProt P35363). The experiment is described as follows: activation of mouse 5-HT2A receptor – cell-based, luminescence, primary screen (AID 624169).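 Note: 0% = plate median of compound wells and 100% = 30 µM serotonin.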 Conditions: CHO-K1 mHTR2A beta-arrestin complementation, at 7.6 µM, hits give high values, percent of 30 µM serotonin response.
Chain of 5-hydroxytryptamine receptor 2A (Mus musculus) (P35363 whole entry, looked up): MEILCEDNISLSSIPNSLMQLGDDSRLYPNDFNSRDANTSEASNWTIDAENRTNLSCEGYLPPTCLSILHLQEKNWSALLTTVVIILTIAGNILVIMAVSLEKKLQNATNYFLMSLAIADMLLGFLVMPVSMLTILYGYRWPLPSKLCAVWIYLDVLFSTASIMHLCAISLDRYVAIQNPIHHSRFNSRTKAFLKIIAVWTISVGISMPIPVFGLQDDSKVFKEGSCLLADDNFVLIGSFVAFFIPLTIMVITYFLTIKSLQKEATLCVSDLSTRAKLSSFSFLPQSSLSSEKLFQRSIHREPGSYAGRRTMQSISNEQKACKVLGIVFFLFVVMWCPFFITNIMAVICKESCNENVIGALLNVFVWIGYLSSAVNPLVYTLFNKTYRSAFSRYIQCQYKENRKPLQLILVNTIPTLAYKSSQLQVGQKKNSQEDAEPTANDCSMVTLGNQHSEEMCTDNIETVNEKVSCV
For `CCNC(=S)N(CCc1c(C)[nH]c2ccc(C)cc12)Cc1ccco1`, the activation is -4.57%.
For `Cc1ccc(NC(=O)CCOc2ccccc2)cc1S(=O)(=O)Nc1ccccc1Cl` the value was 15.2% (active); for `Cc1cc(OCCN2CCCC2)cc(C(C)C)c1`, -5.99%; for `COc1ccc(C(=O)C[n+]2ccc(C)cc2)cc1`, -0.16%.
For `C#CCSc1nnc(-c2sc3ccccc3c2Cl)o1` the value was 3.02%; for `C/C(CC(=O)NC(C)(C)C)=N\NC(=O)c1ccco1`, 5.46%; for `CC(C)c1nnc(NC(=O)CCC(=O)N2CCN(c3cccc(Cl)c3)CC2)s1`, 10.8%.
For `CN1CCN(C(=O)/C(=C\c2cccs2)NC(=O)c2cccs2)CC1` the value was -0.61%.
As to `O=C(Nc1ccc2sc3ccccc3c(=O)c2c1)c1ccccc1Cl`, the activation is -3.04%.
For `CC1=C(C(=O)N2CCOCC2)CC(CC(=O)NCC2CCCCC2)C(=O)N1Cc1ccc(F)cc1` (stereo not drawn) the value was 0.51%; for `CC(C)CC1C(=O)N(Cc2cn(Cc3ccco3)nn2)CCS(=O)(=O)N1Cc1ccc(-c2ccc(Cl)c(Cl)c2)cc1` (stereo not drawn), -3.53%; for `COC(=O)c1ccc2nc(-c3cccc(Br)c3)c(Cc3ccc(OC)cc3C)n2c1`, -0.25%.
For the molecule `CC(C)(C)NC(=O)C(=O)NCc1ccncc1`, the activation was -5.23%.
For `CSc1ccc(NC(=O)N2CC(C)OC(C)C2)cc1` (stereo not drawn) the value was -3.29%.
The result for `Cc1ccc(C(=O)N2CCN(C3CCCCC3)CC2)s1` reads 7.15%; that for `Cc1noc(C)c1S(=O)(=O)N(CC(=O)NCc1ccc(Cl)cc1)c1ccc2c(c1)OCO2`, 10.9%; that for `O=C(Cc1ccsc1)N1CCN(S(=O)(=O)c2cc(C(F)(F)F)cc(C(F)(F)F)c2)CC1`, 16.3% (active).
As to `CCCCn1c(N)c(N(CCC(C)C)C(=O)c2ccc([N+](=O)[O-])o2)c(=O)[nH]c1=O`, the activation was 5.32%.
The result for `O=C(O)c1ccc(S(=O)(=O)N2CCC(Cc3ccccc3)CC2)cc1` reads 22.2% (active); that for `O=C(COC(=O)c1ccc(S(=O)(=O)N2CCc3ccccc3C2)cc1)NC(=O)NCc1ccco1`, -5.24%; that for `O=C(Nc1cccc2c1CCCC2)C1CCN(C(=O)NC2CCCCC2)CC1`, 2.77%.
The result for `O=C(OCc1nnc(-c2ccccc2)o1)c1ccc2c(c1)C(=O)N(CCc1ccccc1)C2=O` reads 1.62%; that for `OC(COc1ccc(F)cc1Cl)CN1CCc2ccccc2C1` (stereo not drawn), -18.7%; that for `CCCCN(CC)C(=O)c1ccc2c(c1)OCO2`, 1.68%.
The result for `COc1ccc(NC(=O)COC(=O)c2ccncc2)c(OC)c1` reads -1.11%; that for `c1cnc(N2CCN(c3ccc4ccccc4n3)CC2)nc1`, -1.28%.
On to `CCN(CCn1cccn1)Cc1nc(-c2ccc(C(=O)OC)cc2)no1`, for which the activation was 2.48%.
The result for `CC(Nc1ccccc1)c1cccnc1` (stereo not drawn) reads 18.4% (active).
Turning to `COc1ccc(/C(=N\O)c2nccc3cc(OC)c(OC)cc23)cc1OC`, the activation is 24.7% (active).
For `O=C(c1ccco1)N1CCN(C(=O)c2ccc(COc3ccc(F)cc3)o2)CC1` the value was 2.33%; for `COc1ccc(C)cc1N(C(=O)Cn1nnc(-c2ccc(C)o2)n1)C(C(=O)NC1CCCC1)c1ccncc1` (stereo not drawn), -2.27%; for `CCc1nc2c(OCCc3cccc(OC)c3)cccn2c1N(C)C(=O)c1ccc(C)cc1`, -1.71%.
Take `Cn1c2c(c(=O)n(C)c1=O)C1c3ccccc3OCC1C(C)(C)O2` (stereo not drawn): the activation is -0.33%.
Consider `CCn1cc(C(=O)OCC(=O)Nc2cccc(C)c2)c(=O)c2ccc(C)nc21`, for which the activation is 20.9% (active).
Take `COc1cccc(OC)c1OCCN1CCN(C(=O)c2ccco2)CC1`: the activation was 14.4% (active).
The result for `Cc1ccc(C)c(S(=O)(=O)N2CCN(c3ncnc4sccc34)CC2)c1` reads 4.9%; that for `CCOc1cc(C(=O)OCC(=O)Nc2cccc(C)c2)ccc1OCC(=O)N1CCOCC1`, -2.12%.
Regarding `CCCOc1ccc(CNC(=O)C2CCN(c3nn4c(=O)cc(C)nc4s3)CC2)cc1`, the activation is 11%.
For `CC(C)(C)SCCSC1=CC(=O)CC(c2ccccc2)C1` (stereo not drawn) the value was -1.98%; for `CC(C)(C)NC(=O)Cn1cnc2cc([N+](=O)[O-])ccc2c1=O`, -0.6%; for `O=C(c1ccco1)N1CCN(CCOc2ccccc2)CC1`, 16.4% (active).
For `CCOCCOC(=O)C1=C(C)N(C)C(=O)NC1c1ccccc1F` (stereo not drawn) the value was 1.37%; for `CCOC(=O)C1CCN(C(=O)C2CCCN(S(=O)(=O)c3ccc(OC)c(Cl)c3)C2)CC1` (stereo not drawn), -2.55%; for `O=c1[nH]nc(Cc2ccccn2)c2ccccc12`, 2.3%.
The result for `COc1cccc(C2c3[nH]c4ccccc4c3CCN2Cc2cccc(C)n2)c1` (stereo not drawn) reads -2.83%; that for `COC(=O)c1ccc(CSc2nncn2C)cc1`, 4.16%.
As to `O=C(Nc1cc(=O)[nH]c2ncnn12)c1ccccc1Cl`, the activation was 16.4% (active).
The result for `COc1cccc(C(=O)n2ccc(-c3cccs3)n2)c1` reads 2.87%; that for `CCCC(=O)N=c1sc2cccc(F)c2n1C`, 39.7% (active).
The result for `CC(C(=O)N(C)CC(=O)Nc1ccccc1C(F)(F)F)N1C(=O)c2ccccc2C1=O` (stereo not drawn) reads -1.36%; that for `COC(=O)c1ccc(S(=O)(=O)N2CCC(c3nc4ccccc4o3)CC2)cc1`, 2.01%.
For `Nc1c(C(=O)O)cnn1-c1ccccc1` the value was 2.02%; for `Cc1ccc(N2C(=O)C3N=NN(CC(=O)N4N=C(c5cccc6ccccc56)CC4c4ccccc4)C3C2=O)cc1` (stereo not drawn), 17.6% (active); for `Cc1ccc(Cc2c(C)nc3nc(SCC(=O)NCCN4CCOCC4)nn3c2C)cc1`, -7.66%.
As to `C[C@@H]1C(c2ccc(F)cc2)=NN(c2ccc(Br)cc2)[C@H]1C(=O)N1CCOC1=O`, the activation was -5.98%.
`CSc1ncnc2c1ncn2CCCNCc1ccco1`: the activation was 5.16%.
The result for `CC(C)COC(=O)n1c(=O)oc2ccc(S(=O)(=O)N3CCCCC3)cc21` reads 0.93%.
For the molecule `CC(=O)c1ccc(OCC(O)CN2CCN(S(=O)(=O)c3cccc(Br)c3)CC2)cc1` (stereo not drawn), the activation is 1.8%.
For the molecule `Cc1ccccc1C(=O)N1CCC(C(=O)Oc2ccc(C#N)cc2)CC1`, the activation is -3.91%.
The result for `Cn1cccc1C(=O)OCC(=O)c1ccc(Br)s1` reads -5.88%; that for `O=C(CCC(=O)N1CCN(S(=O)(=O)c2ccc(Cl)cc2)CC1)NCc1cccc(C(F)(F)F)c1`, -0.98%; that for `CCNC(=O)c1cc2c(c(-c3cccc(-c4cncnc4)c3)n1)[C@H](CCO)N(C(C)=O)C2`, -0.81%.
The result for `CCOC(=O)N1CCC(Nc2c(NCCCN3CCN(c4ccc(OC)cc4)CC3)c(=O)c2=O)CC1` reads 4.04%.
The result for `N#Cc1c(NC(=O)C2CCCO2)sc2c1CCCCC2` (stereo not drawn) reads 0.23%.
For `CCCNC(=O)CCn1nc(-c2ccccc2)c2ccccc2c1=O`, the activation was 5.25%.
As for `CCCCNC(=O)C[C@@H]1C[C@@]2(C(=O)OCC)CCC=C2N(Cc2ccco2)C1=O`, the activation was -3.77%.
For `O=C(c1ccc(NS(=O)(=O)c2ccc3[nH]c(=O)[nH]c3c2)cc1)N1CCCCC1` the value was 2.95%; for `COc1ccc(CN2CCN(C(=O)CCC(=O)Nc3nnc(C(C)C)s3)CC2)cc1F`, 10.4%.
For `CCOC(=O)c1cccc(NC(=O)CN(c2ccc(C)cc2)S(=O)(=O)c2c(C)noc2C)c1` the value was 4.56%.
As for `O=C(OCCOc1ccccc1F)c1cc(S(=O)(=O)N2CCOCC2)ccc1F`, the activation was -6.59%.
With `Cc1cc([N+](=O)[O-])c(NC2CCCCC2)c([N+](=O)[O-])c1`, the activation was 0.25%.
The result for `Cc1ccc(S(=O)(=O)N2CCN(Cc3cccc(C)c3O)CC2)cc1` reads -3.27%; that for `CCOc1ccc(/C(O)=C2\C(=O)C(=O)N(c3ccc(OC)cc3)C2c2ccccc2[N+](=O)[O-])cc1` (stereo not drawn), 23.9% (active); that for `O=C(Nc1cccc2cccnc12)c1ccc2sc([C@H]3C[C@H](O)[C@@H](CO)O3)nc2c1`, 16.7% (active).
`O=C1N(Cc2ccc3c(c2)OCO3)c2ccccc2C1(O)c1c[nH]c2ccccc12` (stereo not drawn): the activation is 4.88%.
`CNS(=O)(=O)c1cccc(C(=O)OCC(=O)N2c3ccccc3NC(=O)C2(C)C)c1`: the activation is -2.19%.
For `O=C(Cc1ccccc1Cl)N1CCOCC1` the value was -3.57%; for `CO/N=C/CC(=O)c1ccc(OC)cc1`, 21.9% (active); for `CCCOc1ccc(Cc2c(O)nc(N)[nH]c2=O)cc1C`, 2.5%.
For `Cc1ccc(S(=O)(=O)/N=C(\N)c2ccc(F)cc2)cc1` the value was 0.59%; for `O=C(OCC(=O)N1CCOCC1)c1ccc(N2CCOCC2)c([N+](=O)[O-])c1`, -5.4%; for `CS(=O)(=O)c1ccc2nc(NC(=O)C3CCCCC3)sc2c1`, 14.9% (active).
The result for `O=C1C2N=NN(CC(=O)N3N=C(c4cccc5ccccc45)CC3c3ccccc3)C2C(=O)N1c1ccccc1` (stereo not drawn) reads 2.13%.
For `CC(C)(C)Oc1ccccc1Nc1nc(NCCO)nc(N2CCCC2)n1`, the activation was 23.9% (active).
The result for `CCOC(=O)N1CCN(C(=O)C[C@@H]2C[C@@]3(C(=O)OC)CCCCC=C3N(CCC3=CCCCC3)C2=O)CC1` reads -5.86%; that for `CC(=O)c1c(C)n([O-])c2ccccc2[n+]1=O`, 4.16%; that for `CC(C)Oc1ccccc1C(=O)NC(CO)C(=O)O` (stereo not drawn), 21.6% (active).
The result for `Cc1cccc(NC(=O)CSc2nnc(NC(=O)CN3CCOCC3)s2)c1` reads 4.08%.

Values taken from PubChem BioAssay AID624169 (The Scripps Research Institute Molecular Screening Center, 2012).
